Experimental data published in PubChem BioAssay AID624169 (The Scripps Research Institute Molecular Screening Center, 2012).
The whole screen tested about 360,000 compounds, of which about 2,400 (0.67%) were called active.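 Rule for the calls: active = activation above a run cutoff, the mean activation of all tested compounds plus 3 SD (cut at about 14% in these data); inactive = the rest.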 Many of the other results were omitted from the sample, so actives are more common in it than they were.

molecular target: 5-hydroxytryptamine receptor 2A (Mus musculus) (UniProt P35363); experiment: mouse Htr2a agonists via beta-arrestin recruitment, primary screen, cell-based, luminescence (AID 624169); details: CHO-K1 mHTR2A beta-arrestin complementation, at 7.6 µM, stronger effect = higher value, percent of 30 µM serotonin response;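 note: 0% = plate median of compound wells and 100% = 30 µM serotonin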
Sequence (P35363 whole entry, looked up): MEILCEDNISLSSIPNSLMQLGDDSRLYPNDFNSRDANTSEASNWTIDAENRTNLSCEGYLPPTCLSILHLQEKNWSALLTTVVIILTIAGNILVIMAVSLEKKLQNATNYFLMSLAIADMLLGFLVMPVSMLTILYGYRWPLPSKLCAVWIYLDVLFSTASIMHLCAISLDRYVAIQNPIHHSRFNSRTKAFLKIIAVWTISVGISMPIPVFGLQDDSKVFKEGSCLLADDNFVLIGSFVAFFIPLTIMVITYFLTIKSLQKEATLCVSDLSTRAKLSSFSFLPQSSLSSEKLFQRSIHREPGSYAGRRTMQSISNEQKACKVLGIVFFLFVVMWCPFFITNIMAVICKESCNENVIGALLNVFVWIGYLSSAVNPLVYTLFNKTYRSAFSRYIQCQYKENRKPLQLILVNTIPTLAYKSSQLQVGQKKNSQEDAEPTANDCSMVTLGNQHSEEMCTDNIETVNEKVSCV

SMILES	activation
CCC(C)N1CC(=O)N2Cc3[nH]c4ccccc4c3C[C@H]2C1=O (stereo not given in full)	-3.21% (inactive)
Nc1c(N(CCO)C(=O)C2CCCCC2)c(=O)[nH]c(=O)n1Cc1ccccc1	-0.82% (inactive)
Cc1cc(C)n(-c2ccc(NC(=O)C3CCCCN3C(=O)c3cccs3)cc2)n1 (stereo not given)	-0.84% (inactive)
N/C(=N\S(=O)(=O)c1cc(C(F)(F)F)cc(C(F)(F)F)c1)c1cccs1	31.8% (active)
Cc1onc(-c2ccccc2)c1-c1nnc(COC(=O)c2ccc(N(C)C)cc2)o1	-6.2% (inactive)
COc1ccc(/C(O)=C2/C(=O)C(=O)N(c3nc(C)c(C)s3)C2c2ccco2)cc1 (stereo not given)	0.59% (inactive)
Cc1ccc(S(=O)(=O)N[C@H]2CCC[C@@H]2O)cc1	0.49% (inactive)
Oc1ccccc1C1=NN(c2ccccc2)C(c2ccccc2)C1 (stereo not given)	5.22% (inactive)
CCOC(=O)N1CCN(C(=O)CN(C2CCCCC2)S(C)(=O)=O)CC1	7.43% (inactive)
CC(C)NS(=O)(=O)c1ccc(NC(=O)C2CCCCC2)cc1	-5.58% (inactive)
CN(C(=O)c1ccc(NC(=O)Cc2cccc(NC(=O)C3CCN(C(=O)c4ccccc4)CC3)c2)cc1)C1CC1	-6.22% (inactive)
COC(=O)c1ccc(S(=O)(=O)N2CCC(c3nc4ccccc4o3)CC2)cc1	2.01% (inactive)
COc1ccc2c(Cl)c(-c3nnco3)sc2c1	15.6% (active)
Cc1csc2ncc(C(=O)N(Cc3ccccc3)c3ccccn3)c(=O)n12	0.53% (inactive)
COc1ccc(C(C)=O)cc1COC(=O)Cn1cnc2ccccc2c1=O	16.5% (active)
O=C(c1ccco1)N1CCN(Cc2cccc(C(F)(F)F)c2)CC1	11.3% (inactive)
Cc1cccc(CN2CCN(C3CN(Cc4ccccc4)S(=O)(=O)C3)CC2)c1 (stereo not given)	20.9% (active)
CCOC(=O)C1CCN(C(=O)C2CCCN(S(=O)(=O)c3ccc(OC)c(Cl)c3)C2)CC1 (stereo not given)	-2.55% (inactive)

SMILES	activation
COc1ccc(-c2nnc3n2CCCCC3)cc1	-2.42% (inactive)
Cc1cc(C)cc(C(=O)N(CCc2ccccc2)C2=CC3CCC(C2)N3C)c1 (stereo not given)	-10.4% (inactive)
Cn1nnnc1-c1cc(Cl)cc(Cl)c1	2.61% (inactive)
O=S(=O)(c1ccc(OCC(O)CN2CCN(c3ccccc3Cl)CC2)cc1)N1CCOCC1 (stereo not given)	22.4% (active)
Cn1c(=NC(=O)c2ccco2)sc2cccc(F)c21	2.52% (inactive)
Cc1cccc(CN2CCN(C3CN(Cc4cn(Cc5ccccc5F)nn4)S(=O)(=O)C3)CC2)c1 (stereo not given)	7.98% (inactive)
COc1ccc(S(=O)(=O)NC(C)c2ccccc2)cc1C(=O)N1CCCCC1 (stereo not given)	4.88% (inactive)
CC(=O)Nc1ccc(C(=O)N(C2=NC(C)CS2)c2ccc(Cl)cc2)cc1 (stereo not given)	-3.34% (inactive)
COC(=O)[C@]12CCCCC=C1N(Cc1ccc3c(c1)OCO3)C(=O)[C@H](CC(=O)N1CCOCC1)C2	2.87% (inactive)
CCOC(=O)c1ccc(NC(=O)CCn2c(=O)oc3ccccc32)cc1	-5.94% (inactive)
CCCOc1ccc(CNC(=O)C2CCN(c3nn4c(=O)cc(C)nc4s3)CC2)cc1	11% (inactive)
COC(=O)c1cc(N2CCNCC2)nc2ccccc12	54.9% (active)
O=C(CCCN1C(=O)c2cccc3cccc(c23)C1=O)N1CCN(Cc2ccc3c(c2)OCO3)CC1	-3.63% (inactive)
CC1CCCCC1NC(=O)CCS(=O)(=O)c1ccc2c(c1)NC(=O)CO2 (stereo not given)	1.84% (inactive)
COc1cccc(C2c3[nH]c4ccccc4c3CCN2Cc2cccc(C)n2)c1 (stereo not given)	-2.83% (inactive)
COc1ccc(OC)c(C(O)c2ncc(-c3cccc(C(F)(F)F)c3)[nH]2)c1 (stereo not given)	-2.32% (inactive)
O=C(CNC(=O)c1cc(=O)[nH]c2ccccc12)Nc1ccc(F)c(F)c1	-0.64% (inactive)
